Laboratory results published in PubChem BioAssay AID652025 (National Center for Advancing Translational Sciences (NCATS), 2013).
In all, about 360,000 compounds went through this assay and about 240 (0.067%) were called active. Rule as the data show it: active = activation above about 50%; inconclusive = mostly about 30% to 49%; inactive = weaker than that. This excerpt belongs to a sample that is enriched for actives.

Experiment: qHTS of IL-2 Activators; also: 0% is about no effect
Conditions: IL-2 activation reporter assay, cell-based qHTS; stronger effect = higher value; in transgenic mouse T cells; stimulated with anti-CD3/CD4/CD28 beads
Description: The adaptive immune response against any infectious agent begins with the activation of an antigen specific T cell. This relatively rare and inert ("naive") T cell undergoes a massive proliferative expansion and differentiation process to generate sufficient number of potent pathogen-specific effector T cells. The effector T cells fight the infection by making cytokines and helping other cells to become fully armed as well. If any naive T cell has antigen receptors (TCRs) that can be activated by self peptides, then a variety of regulatory mechanisms kick in to prevent this cell from performing to its full potential. These processes collectively constitute the phenomenon of immunological tolerance and their failure leads to autoimmunity. One arm of tolerance involves generation of biochemical negative feedback downstream of the TCR (tuning). This is especially relevant to self antigens present in the body over long periods of time (chronic), which form the bulk of our proteome. The negative feedback serves to tune the TCR signaling, such that the ambient antigenic stimulation is nullified intracellularly. Unfortunately, this critical machinery serves as a target for chronic viral, bacterial and parasitic infections (as well as tumors), which can evade a robust immune response, simply by allowing T cells to tune down their signaling to pathogen or malignancy derived antigens. As such, disrupting the tuning in such cases would allow the tolerant T cell to function again and deliver a robust effector response.
If a therapeutic can restore responsiveness to the tuned down T cell, even for a short time, they could combat the pathogen without any additional immunization. To that end, we have developed a sensitive HTS T cell based assay based on IL-2. This assay will be screened against the Molecular Libraries Small Molecule Repository (MLSMR) to find small molecules that could elicit this response.
NIH Chemical Genomics Center [NCGC]
NIH Molecular Libraries Probe Centers Network [MLPCN]
Assay Submitter (PI): Ron Schwartz, NIAID
4 microL (750 cells/well) of unstimulated transgenic mouse T cells (columns 1-3,5-48) are dispensed into Aurora LoBase, black clear-bottom 1536-well assay plates; column 4 receives an identical concentration of transgenic memory T cells as a non-tolerant control. Compounds are then transferred via Kalypsys pin tool equipped with 1536-pin array (10 nL slotted pins, V&P Scientific, San Diego, CA). Following addition of compound and a 60 minute incubation, 1 microL of bead stimulation solution ((0.04 micron Fluospheres (Life technologies, CA) coated with 10ug/ml each anti-CD3 and anti-CD4 (clones 2C11 and GK1.5, BD Biosciences, CA) and mixed with 1ug/ml anti-CD28 (clone PV-1, BD biosciences, CA)). columns 2-48) is added to stimulate the IL-2 response pathway; media is instead added to column 1 as an unstimulated control, while PMA/ionomycin (Sigma Aldrich, MO) is added to column 3 as a control for IL-2 tolerance bypass. The plates are then incubated at 37 degrees C for 18 hours. EGFP and DsRed signal are then detected using an Acumen eX3 Explorer fluorescent plate cytometer. All cells are dispensed in cell media containing EHAA (Quality Biologicals, MD), RPMI (Quality Biologicals, MD), Glutamine (Life Technologies, CA), Penicillin/Streptomycin (Quality Biologicals, MD), 2-ME (Sigma Aldrich, MO) and 10% FBS (Gemini Bioproducts, CA) .

activation, active:
COc1ccc2nc(Nc3nc(-c4cc5ccccc5oc4=O)cs3)sc2c1 57.4%, O=C(CCN1C(=O)/C(=C/c2cccs2)SC1=S)NNC(=O)c1cccc(O)c1 133%, C[n+]1ccc(/C=C/c2c[nH]c3ccccc23)cc1 91.4%

activation, inactive:
CN1CCN(S(=O)(=O)c2ccc(N3CCN(S(=O)(=O)c4cccs4)CC3)nc2)CC1 0.642%, CC(=O)c1cccc(NC(=O)C2CCCN(S(=O)(=O)c3cccc4nonc34)C2)c1 (configuration not stated) 2.63%, CCN(CC)c1ccc(NC(=O)C2CCC(CNc3c(N4CCCC4)c(=O)c3=O)CC2)c(C)c1 (configuration not stated) -0.247%, O=C1C=CC(=O)N1c1ccc(N2CCCCC2)cc1 -7.5%, Cc1ccccc1-n1nnc2c(=O)oc3ccccc3c21 -0.569%, Cc1ccc(CNC(=O)Cn2cnc3c(NCc4ccccc4)ncnc32)o1 -0.27%, CN1CCN(C2Cc3ccc(Cl)cc3Sc3ccc(F)cc32)CC1 (configuration not stated) -2.1%, COCCN(C(=O)CCC(=O)Nc1nccs1)C(C(=O)NCCC(C)C)c1ccc(F)cc1 (configuration not stated) -1.07%, NC(N)=NCCCc1cn(CC(=O)N2CCNCC2)nn1 -0.704%, CCCCc1nc2cc(C(=O)NCCc3cnn(C)c3)ccc2o1 -2.8%, CCOCc1nnc(NC(=O)CCS(=O)(=O)Cc2ccccc2)s1 2.97%, Cc1cnc(C(=O)N2CCCC(C(=O)c3ccc(C(F)(F)F)cc3)C2)cn1 (configuration not stated) 0.823%, C=CCN1C2CCCC1CC(NC(=S)Nc1cccc(OC)c1)C2 (configuration not stated) -0.0533%, Cc1ccc(CNC(=O)CSc2nnc3c(n2)[nH]c2ccc(F)cc23)cc1 -0.754%, O=C(CCS(=O)(=O)c1ccc2c(c1)NC(=O)CS2)NCc1ccccc1Cl -0.54%, Nc1ccc(N=Nc2ccccc2Cl)c(N)n1 0.821%, C=CCn1c(CCNC(=O)c2ccccc2F)nnc1SCC(=O)Nc1ccc(OC)cc1 0.0893%, Cc1cc(Cl)ccc1OCc1nc(-c2ccncc2)no1 -0.482%, O=C(NNc1ccccc1Cl)C(O)(c1cccc(C(F)(F)F)c1)c1cccc(C(F)(F)F)c1 -0.487%, CC(=O)NCCC(=O)Nc1nc(C)c(Cc2ccc3c(c2)OCO3)s1 -2.95%, CC(=O)CSc1nnc(CSc2ncccn2)n1C1CCCCC1 4.89%, Cc1nc2ccc(S(=O)(=O)NCC(=O)NCCN3CCCCC3C)cc2s1 (configuration not stated) 0.794%, CCOC(=O)C1CCCN(S(=O)(=O)c2ccc3c(c2)C(C)(C)C(=O)N3C)C1 (configuration not stated) -2.21%, Cc1ccc(OCCNC(=O)CN2C(=O)NC3(CCCC3)C2=O)cc1 -0.135%, CC(=O)Nc1ccc(NC(=O)CS(=O)(=O)c2cn(CC(=O)N3CCCCC3)c3ccccc23)cc1 2.22%, CC(C)OC(=O)Cn1nc(C(F)(F)F)c2c1CCCC2 0.525%, COC(=O)COc1cccc2c(=O)n(CC(=O)NCc3ccccc3)ccc12 -3.22%, CC1(C(=O)NCc2ccc(F)c(F)c2)Cc2c(-c3ccc4c(c3)OCO4)ccnc2O1 (configuration not stated) 0.821%, O=C(CS(=O)(=O)c1ccc(C(F)(F)F)cn1)NNC(=O)c1ccccc1 0.398%, O=c1nc(NO)ccn1C1CCCO1 (configuration not stated) -4.07%, COc1ccccc1N(C(=O)Cn1nnc2ccccc21)C(C(=O)NCc1ccco1)c1ccc(C)o1 (configuration not stated) -0.406%, CCNc1c(NS(=O)(=O)c2ccc(C3CCCCC3)cc2)c(=O)oc2ccccc12 -0.121%, COc1cccc(C(NC(C)=O)c2nc(-c3ccccc3OC)cs2)c1 (configuration not stated) 0.438%, CCCNC(=O)C1(C)CCN(Cc2csc(-c3ccc(Cl)cc3)n2)C1 (configuration not stated) -0.168%, COc1ccc(-c2ccc3[nH]c4c(c3c2)CCN2C[C@H]3[C@H](C)ON(C)[C@H]3C[C@@H]42)cc1 -3.69%, Cc1cc2cc3c(N)[nH]nc3nc2cc1C -0.975%, O=C(Oc1ccc(Br)cc1C(=S)N1CCOCC1)c1cccc([N+](=O)[O-])c1 0.801%, O=S(=O)(NCc1ccccc1Br)c1ccccc1Br 0.131%, CCN(CC)C(=O)C1=C(C)N(Cc2ccc(F)cc2)C(=O)C(CC(=O)NCc2cccc3ccccc23)C1 (configuration not stated) -1.55%, COC(C[C@@H]1O[C@@H]1C(=O)[C@@H](C)OCc1ccccc1)OC 0.368%, COc1ccc(N2CCN(C(=O)CCSCc3ccccc3F)CC2)cc1 1.14%, O=C(O)c1ccccc1N=N/C(=N/Nc1cc(S(=O)(=O)O)ccc1O)c1ccccc1 0.118%, COc1ccc(CNC(=O)CN2C(=O)NC3(CCCc4sccc43)C2=O)cc1 (configuration not stated) 1.66%, CCOC(=O)C1CCN(c2c(Nc3cc(C)cc(C)c3)c(=O)c2=O)CC1 3.74%, CN(CCO)Cc1csc2ccc(Br)cc12 -0.737%, CCCC1NC(=O)NC(C)=C1C(=O)OCC (configuration not stated) -3.34%, O=C(O)C1C2C=CC(C2)C1C(=O)N1CCN(CCO)CC1 (configuration not stated) -0.292%, CN1CCN(c2ccc3c(c2)OC[C@H](Cc2ccccc2)NS3(=O)=O)CC1 1.2%, NC(=O)COc1ccc(C23CC4CC(CC(C4)C2)C3)cc1 -3.06%, COc1ccc(CCC(=O)N2CCN(S(=O)(=O)c3ccc(OC)cc3)CC2)cc1 0.152%, Cc1ccc(NC(=O)CSc2nc(=O)n(CCN(C)C)c3c2CCCC3)c(C)c1 0.222%, CC1(Oc2ccc(Cl)cc2)CCN(Cc2csc3ccccc23)C1 (configuration not stated) 0.192%, CSCC[C@H](NC(=O)N1CCn2c1nc1ccccc12)C(=O)NCc1ccc2c(c1)OCO2 -1.15%, CCC(C)NC(=O)/C=C/c1ccc(S(=O)(=O)NCc2ccco2)cc1 (configuration not stated) -0.382%, Cn1c2ccc(F)cc2c2nnc(NN)nc21 0.485%, O=C1Cc2ccccc2Sc2ccc(Cl)cc21 -0.448%, CC1=C(C(N)=O)C(c2ccc3c(c2)OCO3)n2nc(-c3cccc(C)c3)nc2N1 (configuration not stated) -0.667%, CCOC(=O)[C@]12CCCC=C1N(Cc1cccc3ccccc13)C(=O)[C@H](CC(=O)NCC13CC4CC(CC(C4)C1)C3)C2 -1.16%, O=C(O)C1CCCCC1C(=O)Nc1ccc(Cl)cc1 (configuration not stated) -0.998%, Cc1cc(C)cc(C(=O)NC(CC(N)=O)c2ccc(N3CCC(N4CCCCC4)CC3)c([N+](=O)[O-])c2)c1 (configuration not stated) -0.417%, Cc1nn(CCOc2ccc(Br)cc2)c(C)c1[N+](=O)[O-] -2.36%, CN(CCCC(=O)Nc1nccs1)S(=O)(=O)c1ccc(Cl)cc1 -1.49%, NCCN1CCN2C(=O)CN(C(=O)c3ccccc3)CC12 (configuration not stated) 1.5%, Cc1ccccc1N1C(=O)C(Oc2ccc(Cl)cc2)C1CNCC1CCCO1 (configuration not stated) 0.756%, COc1ccc(C(=O)C2CCCN(C(=O)c3cc4nc(C)cc(C)n4n3)C2)cc1F (configuration not stated) -1.95%, CN1CCC(CN)(N2CCN(c3ccccc3)CC2)CC1 0.289%, COC(=O)c1cc2c(ccn2C)n1C -0.203%, Cc1ccc(-c2c[n+](=O)c3c(n2[O-])CCC3)cc1 1.34%, CCC(C)Sc1nc2c(cnn2-c2ccc(F)cc2)c(=O)[nH]1 (configuration not stated) -4.9%, C=C1CCC(N(O)c2cc(C)on2)C(=C)CCC2C1CC2(C)C (configuration not stated) -0.223%, CC(=O)Nc1ccc(CN2CCN(Cc3ccc(F)c(F)c3)C(CCO)C2)cc1 (configuration not stated) -0.804%, CN1CCC(N(C)S(=O)(=O)c2ccc(NC(=O)c3cccc(C#N)c3)cc2)CC1 0.319%, Cc1noc(/C=C/c2ccco2)c1S(=O)(=O)N1CCC(C(=O)Nc2ccc(Cl)cn2)CC1 -0.421%, C[C@H]1COc2cc(N3CCSCC3)ccc2S(=O)(=O)N1 0.723%, Cc1c(C(=O)OCC(=O)N2CCCC2=O)oc2ccccc12 -1.29%, Cc1ccc(C(CC(=O)O)NC(=O)c2ccc(S(=O)(=O)N3CCCC3)cc2)cc1 (configuration not stated) 0.29%, CCCCN(C(=O)/C=C/c1ccco1)c1c(N)n(CC(C)C)c(=O)[nH]c1=O 5.81%, Cc1cc(C)cc(N(CC(=O)N2CC=C(c3ccccc3)CC2)S(=O)(=O)c2c(C)noc2C)c1 -2%, Cc1cc(-c2csc(N)n2)c(C)n1-c1ccccc1 -0.438%, COc1ccc(N(CC(=O)NC2CCCC2)C(=O)CS(=O)CC(=O)Nc2ccc3c(c2)OCO3)cc1 (configuration not stated) -2.57%, CC1=C[C@H]2Cc3cc(C)cc(C)c3S(=O)(=O)[C@@H]2C=C1 0.251%, CN(c1ccccc1)c1nc(N)c([N+](=O)[O-])c(NCc2ccco2)n1 2.01%, CC1(C)O[C@@H]2[C@H](O1)[C@@H](COS(=O)(=O)O)O[C@H]2n1cnc2c(=O)[nH]cnc21 -0.104%, CC1CC(NC(=S)N(C)C)CC(C)(C)C1 (configuration not stated) -1.93%, O=C1/C(=C/c2cccs2)SC(=S)N1C1CCS(=O)(=O)C1 (configuration not stated) 2.78%, C/C(=N\NC(=O)c1ccc(CSc2nc(C)cc(C)n2)cc1)C1CCCCC1 -0.149%, CCOc1ccc(NC(=O)CN(C)CC(=O)Nc2cccc(Cl)c2C)cc1OCC -1.33%, O=C(Nc1ccc(Br)cc1)C1CCC(=O)N1Cc1ccccc1Cl (configuration not stated) -1.19%, CCN(CC)S(=O)(=O)c1ccc(CNC(=O)CN2C(=O)NC3(CCc4ccccc43)C2=O)cc1 (configuration not stated) -3.43%
